Hits are enriched below; roughly 6.2% of the tested compounds scored in any of these assays.
HCMV inh = blocks human cytomegalovirus replication; HFF cells, HCMV-luciferase reporter, 72 h; active compounds read low; activity change, negative = inhibition, % at 57.5 µM; 410,000 compounds, 4.5% hits; in the data active = activity change below about -60%; inconclusive = no clear call, values can overlap the other calls; inactive = above about -39%
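Luciferase read-out from HCMV-luciferase-infected HFFs (MOI 1 PFU/cell) 72 h post infection at 37C; compounds added after 16 h cell attachment; activity normalized between buffer-only basal and Salinomycin (10uM) inhibitor controls.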
FMDV inh = foot and mouth disease virus antiviral activity. FMDV antiviral cell-based qHTS. Potency, µM (titrated, usually from 57.9 µM), for inactives: at the top dose activity change, negative = inhibition, hits mostly inhibitors. AID 1159524. 410,000 compounds, 1.2% hits; calls by dose curve; tested in HEK293T cells; note: read-out not given here; potency is the fitted concentration of half-maximal effect; nearly all actives have a fitted effect of over 45% in size
Marburg entry inh = blocks Marburg virus binding to or entry into cells; Marburg virus pseudotyped entry inhibition, cell reporter; Potency, µM (doses to about 37.8 µM), for inactives: at the top dose activity change, negative = inhibition, hits mostly inhibitors; 300,000 compounds, 1.8% hits; calls by dose curve; tested in HEK293 cells; note: potency is the fitted concentration of half-maximal effect
Lassa entry inh = inhibitors of Lassa virus binding or cell entry; Lassa virus pseudotype entry inhibition, cell reporter; Potency, µM (doses to about 37.9 µM), for the others: top-dose activity change, negative = inhibition, usual class: inhibitors; 300,000 compounds, 1.2% hits; calls by dose curve; tested in HEK293 cells; note: potency is the fitted concentration of half-maximal effect; nearly all actives have a fitted effect of over 50% in size
* hit, by the source's call; ? = inconclusive; · = not tested or not shown; ! = a repeat was not active; [ ] = dose if it differs, or a comment. % is set by controls: 0 for no effect and ±100 for the full control effect.

SMILES	HCMV inh	FMDV inh	Marburg entry inh	Lassa entry inh
Cc1ccccc1CN1C(=O)[C@@H]2Cc3c([nH]c4ccccc34)C(C)(C)N2C1=O	-4	?	·	·
CCOc1ccc(CNC(=O)c2cc3c(=O)oc4ccc(C)cc4c3s2)cc1	-7	0%	14%[46.1 µM]	9%[46.1 µM]
CCC(CC)C(=O)Nc1c(C(=O)N2CCN(c3ccccc3)CC2)oc2ccccc12	-79*!	22%	?	?
Cc1ccc(C(=O)Nc2ccc(F)cc2)cc1S(=O)(=O)N1CCCCCC1	-101*	-26%	·	?
COc1ccc(C2=C(C)C(=NCCCN3CCN(c4cc(C)ccc4C)CC3)NS2(=O)=O)cc1	-91*	-1%	-20%[46.1 µM]	-13%[46.1 µM]
Cc1cccc(Oc2nc3ccccn3c(=O)c2/C=C(\C#N)C(=O)NC2CCS(=O)(=O)C2)c1 (stereo unspecified)	20	0%	-13%	0%
COc1ccccc1CNC(=O)C(NS(=O)(=O)c1ccc2c(c1)CCN2C(C)=O)C(C)C (stereo unspecified)	5	1%	3%[46.1 µM]	4%[46.1 µM]
Cc1cc(-c2cc(F)cc3c2OC(CNC(=O)CCn2cncn2)C3)ccc1F (stereo unspecified)	·	-7%	·	·
[O-]/C(=C(\C(=S)Nc1ccc(SC(F)F)cc1)[n+]1ccccc1)c1ccc(Cl)cc1Cl	-63*	-8%	?	?
Cc1ccc(N2CC(C(=O)N3CCOCC3)CC2=O)cc1C (stereo unspecified)	-6	1%	-1%[46.1 µM]	-7%
CSc1ccc(-c2ccc3c(c2)CC(CNC(=O)Cn2nc(C)nc2C)O3)cc1 (stereo unspecified)	·	-8%	·	·
O=C1C(=O)N(CNc2ccccn2)c2ccccc21	-68*	8%	?	?
Cc1[nH]c2ccccc2c1/C=N/n1cnnc1	25	-14%	5%	15%
Cc1cc2nn(-c3ccc(F)cc3)nc2cc1NC(=O)c1cc(Cl)ccc1Cl	24	30%	?	12%[46.1 µM]
CN(C)c1ncnc2ccc(-c3cccc(C#N)c3)cc12	·	-12%	·	·
Cc1ccc(-c2csc(=Nc3ccccc3)n2CCCO)cc1	-24	32µM*	-4%[46.1 µM]	-8%[46.1 µM]
C[C@H](CO)N1C[C@H](C)[C@@H](CN(C)C(=O)Cc2cccnc2)Oc2ncc(C#CCc3ccccc3)cc2C1=O	-16	·	·	·
CC1CCCN(C(=O)c2ccc3c(=O)n(Cc4ccc5c(c4)OCO5)c(=S)[nH]c3c2)C1 (stereo unspecified)	-87*	?	-20%	-27%
CCN(CC)S(=O)(=O)c1cccc(C(=O)Nc2ccc(C#N)cc2)c1	?	25µM*	-23%	?
N[C@H]1CCN(O)C1=O	·	-4%	·	·
CCOC(=O)C1(C)CCN1C(=O)c1ccc(OC)c(F)c1 (stereo unspecified)	87	8%	·	·
Cc1nn(C)c2c1c(C(F)(F)F)cc(=O)n2C(C)C(=O)NCCc1ccccc1 (stereo unspecified)	-2	-1%	·	12%[46.1 µM]
CC(CCCN1CCCC1)Nc1ccnc2cc(Cl)ccc12 (stereo unspecified)	?	13%	3.5µM*	5%[46.1 µM]
CCc1[nH]nc2c1C(C(C)C)C(C#N)=C(N)O2 (stereo unspecified)	-20	32µM*	1%	17%
NS(=O)(=O)c1ccc(N=Nc2ccc(O)c3ncccc23)cc1	-97*	-16%	·	·
SMILES	HCMV inh	FMDV inh	Marburg entry inh	Lassa entry inh
Cc1ccccc1OCC(O)CN(Cc1ccccc1O)C1CCCCC1 (stereo unspecified)	?	24%	11µM*	-16%[46.1 µM]
CCCCCOc1ccc(NS(C)(=O)=O)cc1	125	42%	23%	9%
COc1ccc(CCn2c(=N)c(C(=O)NCC3CCCO3)cc3c(=O)n4cccc(C)c4nc32)cc1 (stereo unspecified)	-108*	-10%	·	·
COc1ccc(NC(=O)CCCS(=O)(=O)c2nc(-c3ccc(OC)c(OC)c3)cc(C(F)(F)F)n2)cc1OC	-100*	32µM*	?	?
Cc1ccc(OCC(O)Cn2c(=N)n(CCN3CCCCC3)c3ccccc32)cc1 (stereo unspecified)	-82*!	?	8.2µM*	?
COc1ccccc1-c1c(C)nn2c(-c3ccccc3)cc(C)nc12	-68*	?	?	?
COC(=O)N1C(=O)[C@](CC(C)C)(c2ccccc2)N1C(=O)OC	30	35µM*	·	·
CC1(C)NC(=O)N(C[C@@H](O)Cn2nnc3ccccc32)C1=O	·	·	-13%[46.1 µM]	·
COc1ccc(C2NN=C(c3c[nH]c4ccccc34)C2O)cc1 (stereo unspecified)	115	28%	·	·
COc1ccc(C2c3c(n(C)c4ccccc34)C(=O)N2CC(=O)Nc2cccc(F)c2)cc1 (stereo unspecified)	0	-4%	·	-12%[46.1 µM]
CC(C)(C)C1CCc2nc(NC(=O)COc3ccccc3[N+](=O)[O-])sc2C1 (stereo unspecified)	-91*	-27%	28%[46.1 µM]	-22%[46.1 µM]
O=C(NCCN1Cc2ccccc2OC(c2ccsc2)C1)c1ccc2[nH]ccc2c1 (stereo unspecified)	·	1%	·	·
CCn1c(C)c(C)c2cc(C(=O)NCC(C)c3ccccc3)ccc21 (stereo unspecified)	0	-14%	·	?
CCN(CC)CCNc1ccc(CO)c2oc3cc(Cl)ccc3c(=O)c12	-28	-17%	·	·
CCOc1ccc(OCC)c(S(=O)(=O)NC2CC(C)(C)NC(C)(C)C2)c1	-16	83%	?	?
Cc1cccc(-n2ncc3c(N4CCC(C)CC4)ncnc32)c1	147	4%	·	·
COc1ccc(N=C2NC(=O)/C(=C/c3ccc(O)c(OC)c3)S2)cc1	-64*	2%	?	3.7µM*
CCOc1ccc(N2C(N)=NC(N)=NC2(C)C)cc1	-68*	0%	?	5%
Cc1ccc(S(=O)(=O)N2CCN(c3ncnc4sccc34)CC2)cc1C	-72*	11µM*	?	?
CN(C)c1ccc(C(=O)N2CCC2(C)C(=O)O)cc1 (stereo unspecified)	-9	-18%	·	·
Cc1ccc(-n2[nH]c(=O)c(-c3ccccn3)c2C)cc1	?	7.1µM*	?	?
COc1c(C2=CC(=O)N(C)C2=O)c2c(n1C)C(=O)c1ccccc1C2=O	·	-22%	·	·
CC1(C)CC(=O)C2=C(C1)N1C(=C(C#N)C2c2ccc(Cl)cc2)N=C(N)c2ccccc21 (stereo unspecified)	-93*	?	?	?
CCC(CO)[n+]1c(C)cc(/C=C2\Sc3ccccc3N2Cc2ccccc2)cc1C (stereo unspecified)	-100*	10µM*	?	?
O=C(CCCCCn1c(=O)[nH]c2ccccc2c1=O)N1CCN(Cc2ccc3c(c2)OCO3)CC1	-19	?	?	16µM*
CCn1ncc(CN2CCCC(C(=O)Nc3cccc(-c4cc5ccccc5[nH]4)c3)C2)c1C (stereo unspecified)	?	?	?	13µM*

Source: PubChem BioAssay (National Center for Advancing Translational Sciences (NCATS))
